# Measurements from PubChem BioAssay AID1851 (National Center for Advancing Translational Sciences (NCATS), 2009).
# Values joined by “and” are separate entries in the source; they are usually repeats but may differ in a detail not shown here. Equal values may be shown once. About 5,800 (36%) of roughly 16,000 compounds were called active. Roughly 23% stayed inconclusive and do not appear here. The list shows a part of the results. Values without a mark were called inactive. The call rests on the fitted dose curve; in most records, active means well fitted curve in the direction sought with a large enough effect; inconclusive means small, poorly fitted or top-dose-only effect, or effect the other way; inactive means no such curve, though single readings can be large or run the other way.
# Target: Cytochrome P450 2C19 (Homo sapiens) (UniProt P33261)
# Experiment: Cytochrome panel assay with activity outcomes
# Details: recombinant CYP, pro-luciferin dealkylation, luminescence, p450-cyp2c19; series mostly up to 57.1 µM; activity, negative = inhibition: at the top concentration
# On the % scale 0 is the no-effect control and ±100 the full control effect.
# Cytochrome P450 2C19 (Homo sapiens), sequence (P33261 whole entry, looked up): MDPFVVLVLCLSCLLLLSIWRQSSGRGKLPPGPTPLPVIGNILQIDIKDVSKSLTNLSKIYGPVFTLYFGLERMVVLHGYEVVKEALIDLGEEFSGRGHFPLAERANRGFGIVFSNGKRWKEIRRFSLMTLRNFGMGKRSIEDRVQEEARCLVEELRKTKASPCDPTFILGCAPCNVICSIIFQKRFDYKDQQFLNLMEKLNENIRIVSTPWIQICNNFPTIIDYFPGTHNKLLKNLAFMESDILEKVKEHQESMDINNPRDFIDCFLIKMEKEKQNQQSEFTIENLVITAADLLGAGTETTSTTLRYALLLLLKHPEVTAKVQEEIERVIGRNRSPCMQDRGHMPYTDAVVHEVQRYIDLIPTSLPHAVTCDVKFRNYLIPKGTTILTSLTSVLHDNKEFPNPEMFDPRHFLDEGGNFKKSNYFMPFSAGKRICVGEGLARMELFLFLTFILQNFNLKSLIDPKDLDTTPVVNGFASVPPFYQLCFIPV
SMILES,"activity, negative = inhibition",AC50
N=C1C(c2nc(-c3ccc(F)cc3)cs2)=C(O)CN1CCCN1CCOCC1,–,25.1 µM (active)
COc1cc(N)c(Cl)cc1C(=O)OCCCN1CCCCC1,-22.8%,–
Cc1cc(Br)cc(C)c1OCCCCN(C)C,-23.4%,–
Cc1cc(O)c(-c2cc(O)c(C)cc2O)cc1O,–,0.794 µM (active)
COc1ccc(NC(=O)N2CC[C@@]3(CCCN(C(=O)c4ccc(OC)cc4)C3)C2)cc1,-13.8%,–
O=c1cc(-c2ccccc2)[nH]n1-c1ccc([N+](=O)[O-])cc1,–,8.91 µM (active)
CCOc1ccc(N(CCC#N)S(=O)(=O)c2ccc(OC)cc2)cc1,–,3.55 µM (active)
N#Cc1cccc(-c2nc(NCc3cccs3)c3ccccc3n2)c1,-23.1%,–
CCC(C)OC(=O)C1=C(C)NC(=O)CC1c1ccccc1OC (centres undefined),–,2 µM (active)
Cc1cnc(CNc2ccnc(-c3ccc(N(C)C)cc3)n2)cn1,-41.5%,–
CS(=O)(=O)N1CCC2(CCN(Cc3ccncc3)CC2)CC1,-33.9%,–
COc1ccc(CCN(C(=O)C(F)(F)F)C(C(=O)NC2CCCC2)c2cccs2)cc1 (centres undefined),–,2 µM (active)
Cc1ccc(-n2c(C)cc(/C=C(\C#N)C(=O)NCC3CCCO3)c2C)cc1 (centres undefined),–,3.16 µM (active)
CC1CC(C)CN(CCCNC(=O)C2CCCN(c3nnc(N4CCCC4=O)s3)C2)C1 (centres undefined),-4.77%,–
Cc1nnsc1SC(C)C(=O)O (centres undefined),-14.3%,–
S=C(Nc1ccc2c(c1)Cc1ccccc1-2)Nc1ccc2c(c1)Cc1ccccc1-2,-8.36% [at 11.4 µM],–
CN(Cc1ccco1)c1cc(-c2ccccc2Cl)ncn1,–,7.94 µM (active)
CCC(C)NC(=O)CCS(=O)(=O)c1ccc(Br)s1 (centres undefined),–,5.01 µM (active)
O=P(O)(CCc1ccccc1)C(O)c1ccccc1 (centres undefined),-48.5%,–
OCCN(CO)CO,0.957% [at 11.4 µM],–
CCN1CCc2nc(N)oc2CC1,-9.67%,–
COc1ccc(N2C(=O)NC(NC(=O)c3ccncc3)(C(F)(F)F)C2=O)cc1 (centres undefined),–,6.31 µM (active)
COc1ccccc1NC(=S)NCCc1ccccc1,–,3.16 µM (active)
Oc1cccc2ccc(SSc3ccc4cccc(O)c4n3)nc12,–,3.16 µM (active)

SMILES,"activity, negative = inhibition",AC50
CCOC(=O)CSc1cc(CS(=O)c2ccc(Cl)cc2)nc(-c2ccccc2)n1 (centres undefined),–,0.126 µM (active)
C/C=C\C1=C(CO)C(=O)C2O[C@]2(CC=C(C)C)C1=O (some centres undefined),-25.8% [at 11.4 µM],–
CCc1cc2c(Sc3nc4ccccc4s3)ncnc2s1,–,2.51 µM (active)
Cc1ccc(C)c(S(=O)(=O)NCc2ccc(C(=O)N3CCC(Cc4ccccc4)CC3)cc2)c1,–,4.47 µM (active)
CC(=O)N[C@@H](CC(=O)O)C(=O)O,26.4% [at 25.6 µM],–
CCC(C)NC(=O)C1c2cc(OC)c(OC)cc2C(=O)N(C)C1c1cccs1 (centres undefined),-15%,–
c1ccc2c(NCCN3CCOCC3)nc(-c3ccoc3)nc2c1,-14.3%,–
CCC(C)NS(=O)(=O)c1ccc(OCC(=O)NCC2CCCO2)cc1 (centres undefined),-20.6%,–
O=C(NCc1cccnc1)c1sc2cc(Cl)ccc2c1Cl,–,2 µM (active)
Nc1nc(Br)c2c(F)cccc2c1-c1ccc(Cl)cc1,–,1.26 µM (active)
O=C(O)C[C@H](Cc1ccccc1Cl)C(=O)O,14.2% [at 11.4 µM],–
CC(CCc1ccccc1)NC(=O)/C=C/c1ccccc1 (centres undefined),–,8.91 µM (active)
O=C(Nc1ccccc1)N1CCC2(CCNCC2)CC1,-11.1%,–
S=C(NCc1ccco1)N1CCN(C(c2ccccc2)c2ccccc2)CC1,–,7.08 µM (active)
O=C(CN1CCN(S(=O)(=O)c2ccc(F)cc2)CC1)Nc1ccc(Cl)c(C(F)(F)F)c1,–,7.94 µM (active)
CCOC(=O)C1=C(N)n2c(s/c(=C/c3ccccc3)c2=O)=C(C(=O)OCC)C1c1ccccc1 (centres undefined),2.19%,–
CCCCNc1nc(-c2ccccc2)c(C(=O)OCC)cc1C#N,–,17.8 µM (active)
Cc1cc(C)n(-c2nc3ccccc3c(=O)n2OCc2ccc(Cl)cc2)n1,–,0.398 µM (active)
O=Nc1c(O)n(Cc2cccc(Cl)c2)c2ccccc12,–,3.55 µM (active)
CC(C)(C)c1ccc(OC(=O)Nc2ccc(O)c(C(=O)O)c2)cc1,41.8% [at 11.4 µM],–
N=C(N)SCCN,-22.8%,–
CCC(=O)N1CCN(C(=O)c2ccccc2)CC1,-7.45%,–
Cc1ccc(OCC(=O)NNC(=O)CCc2ccccc2)cc1,-31.3%,–
O=S(=O)(O)c1cc(N=Nc2cccc3ccccc23)c(O)c2ncccc12,-29.3% [at 11.4 µM],–
